This is an account of results in PubChem BioAssay AID1851 (National Center for Advancing Translational Sciences (NCATS), 2009).

The campaign covered roughly 16,000 compounds. About 4,000 (25%) were called active. Not shown: some 26% with an inconclusive outcome. Calls come from the whole dose curve; as a rule, active = well fitted curve in the direction sought with a large enough effect; inconclusive = small, poorly fitted or top-dose-only effect, or effect the other way; inactive = no such curve, though single readings can be large or run the other way. Only a sample is shown.

The term AC50 denotes the midpoint of the concentration-response curve, whichever way the signal moves.
% is set by controls: 0 for no effect and ±100 for the full control effect.

The target in this test is Cytochrome P450 2C9 (Homo sapiens) (UniProt P11712). The test is described as follows: Cytochrome panel assay with activity outcomes. The settings on record: recombinant CYP, pro-luciferin dealkylation, luminescence, p450-cyp2c9; series mostly up to 57.1 µM.
Chain of Cytochrome P450 2C9 (Homo sapiens) (P11712 whole entry, looked up): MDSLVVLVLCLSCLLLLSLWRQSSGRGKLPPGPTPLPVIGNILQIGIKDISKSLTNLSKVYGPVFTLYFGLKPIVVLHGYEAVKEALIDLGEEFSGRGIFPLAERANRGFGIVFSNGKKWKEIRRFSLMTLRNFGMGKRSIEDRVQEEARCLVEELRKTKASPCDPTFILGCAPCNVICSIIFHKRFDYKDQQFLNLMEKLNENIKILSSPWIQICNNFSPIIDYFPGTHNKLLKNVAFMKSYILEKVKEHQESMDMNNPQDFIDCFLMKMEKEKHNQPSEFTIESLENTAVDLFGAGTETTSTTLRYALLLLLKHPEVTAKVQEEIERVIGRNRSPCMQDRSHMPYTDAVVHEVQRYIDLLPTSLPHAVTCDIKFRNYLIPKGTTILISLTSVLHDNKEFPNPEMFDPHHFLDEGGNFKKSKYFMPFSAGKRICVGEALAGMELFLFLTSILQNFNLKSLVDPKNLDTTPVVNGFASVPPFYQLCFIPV
For `CCN(CC)CCOC(=O)c1ccc(N)cc1`, the AC50 entry was “inactive”.
As for `CC1(C)OCC([C@H](O)C2=CCCCC2=O)CO1`, the activity, negative = inhibition was 2.86% [at 11.4 µM] (inactive).
`CCn1c(O)c(/C=C2\C=Nc3ccccc32)sc1=Nc1ccc(C)cc1`: the half-maximal activity concentration (AC50) is 2.24 µM (active).
On to `CN(C)c1ncc2nc(CCc3ccccc3)c(=O)n(-c3ccccc3)c2n1`, for which the AC50 was 12.6 µM (active).
Turning to `Cc1noc(C)c1C(=O)N1CCC2(CC1)CCN(C(c1ccccc1)c1ccccc1)CC2`, the AC50 entry is “inactive”.
The same measure, in the same setting: to `CC(C)Oc1cccc(C(=O)NC(=S)N2CCN(c3ccc(C(F)(F)F)cc3[N+](=O)[O-])CC2)c1` belongs 3.16 µM (active); to `Cc1ccc(C)c(N2CCN(C(=O)c3ccc4nc(-c5ccco5)c(-c5ccco5)nc4c3)CC2)c1`, 7.08 µM (active); to `Cc1ccc(SCc2ccc(C(=O)NCc3ccncc3)cc2)cc1`, 0.0126 µM (active).
Same read-out and setting: with `NCCNC(=O)c1ncsc1-c1cccc(F)c1` the entry was “inactive”; with `S=C(Nc1cccc(Cl)c1)NC1CCCCC1`, “inactive”.
Take `c1ccc2[nH]c(NC3=NCCC3)nc2c1`: the AC50 result was “inactive”.
`N#Cc1ccc(C(c2nnnn2Cc2ccccc2)N2CCCC2)cc1` (configuration not stated): the AC50 entry is “inactive”.
`Cn1c(CNS(=O)(=O)c2ccc(Cl)cc2)n[nH]c1=S`: the AC50 result was “inactive”.
As to `Cc1nc2cnc(Nc3ccccc3)nc2n(CCc2ccccc2)c1=O`, the AC50 entry was “inactive”.
As for `Cc1ccc(/C=C/c2ccc(=O)n(Cc3ccc(Cl)cc3Cl)n2)cc1`, the AC50 is 3.16 µM (active).
`COc1cc(CC(=O)O)ccc1O`: the AC50 entry was “inactive”.
As for `CC(C)CC(C(=O)NCC1CCCO1)N(C(=O)Cn1nnc(-c2ccc(F)cc2)n1)c1ccccc1F` (configuration not stated), the AC50 is 11.2 µM (active).
Consider `Cc1ccccc1NC(=O)C(C)c1cccc(C(=O)c2ccccc2)c1` (configuration not stated), for which the half-maximal activity concentration (AC50) is 3.16 µM (active).
As for `COC(=O)[C@@]1(Cc2ccccc2)[C@H]2c3cc(C(=O)N4CCCC4)n(Cc4nc5ccccc5[nH]4)c3C[C@H]2CN1C(=O)c1ccccc1`, the concentration at half-maximal activity (AC50) was 1 µM (active).
In the case of `O=C(C/C=N/OCc1ccc(F)cc1Cl)c1cnc(-c2ccccc2)s1`, the AC50 is 3.98 µM (active).
On to `CC[C@]1(C)CC(=O)NC1=O`, for which the AC50 result is “inactive”.
On to `CCCCN=c1sc(C(=O)OC)cc(=O)n1CCCC`, for which the AC50 result is “inactive”.
With `COc1ccc2c(Cl)c(-c3nnco3)sc2c1`, the AC50 entry was “inactive”.
In the case of `CNc1cc(-c2ccccc2CN(C)C)ncn1`, the activity, negative = inhibition was 24.8% [at 2.29 µM] (inactive).
With `C/C(CCC(=O)OC[C@@H]1O[C@H](C#Cc2ccccc2)C=C[C@@H]1Oc1ccc(C)cc1)=N/O[C@@H](C)CN1CCCCc2nc(C)c(C)cc21`, the activity, negative = inhibition was -2.52% [at 11.4 µM] (inactive).
In the case of `COc1cc(=O)n(C)c2c(OC[C@@H](O)C(C)(C)O)cccc12`, the AC50 entry was “inactive”.
Same read-out and setting: with `Cc1cc(C)c2c(=O)[nH]c(SCC(=O)N(C)C)nc2n1` the entry was “inactive”; with `c1cc(CSSCc2ccncc2)ccn1`, 1.58 µM (active).
In the case of `O=C(O)c1cc(S(=O)(=O)N2CCCCC2)ccc1F`, the AC50 entry was “inactive”.
Same read-out and setting: with `CC(C)(C)c1nc(SCC(=O)Nc2ccc(N3CCOCC3)cc2)c2ccccc2n1` the figure was 7.94 µM (active); with `c1csc(CNCCCN2CCOCC2)c1`, “inactive”; with `CSc1nsc(/C=C/Nc2ccc(Cl)cc2)c1C#N`, 2.24 µM (active).
Consider `COC(=O)CCCC(=O)O`, for which the activity, negative = inhibition was -1.69% [at 11.4 µM] (inactive).
For the compound `Cc1cc(O)c(-c2cc(O)c(C)cc2O)cc1O`, the AC50 was 1.26 µM (active).
As to `CC(C)c1cccc2cc3c(nc12)-c1cccc(=O)n1C3`, the AC50 entry is “inactive”.
Consider `O=S(=O)(c1ccccc1)N1CCC2(CCCN(C(c3ccccc3)c3ccccc3)C2)CC1`, for which the AC50 result is “inactive”.
Regarding `NCC(=O)Nc1ccc(Cl)cc1C(=O)c1ccc[nH]1`, the activity, negative = inhibition is -20.4% [at 11.4 µM] (inactive).
Consider `CCNC(=O)CSc1nnc(C2CC2)n1-c1ccccc1`, for which the AC50 result was “inactive”.
`O=C1c2ccccc2N[C@H](c2cc(Cl)cc(Cl)c2O)N1CCc1ccccn1`: the AC50 was 3.16 µM (active).
`Cn1c(=O)n(C)c2cc(/C=N/n3cnnc3)ccc21`: the half-maximal activity concentration (AC50) is 2.24 µM (active).
`Cc1noc(C)c1C(=O)N1CCC2(CCCN(C(=O)Nc3cccc(F)c3)C2)CC1`: the AC50 entry was “inactive”.
Consider `Cc1cc(=O)oc2cc(O)c(CN(C)CC(=O)O)cc12`, for which the activity, negative = inhibition is -0.896% [at 11.4 µM] (inactive).
Consider `CCNc1ncc2nc(C)c(=O)n(C)c2n1`, for which the AC50 entry is “inactive”.
For `CCc1nnc(NC(=O)CSc2ncnc3c2cnn3-c2ccc(OC)cc2)s1`, the AC50 result is “inactive”.
Regarding `O=C(Oc1ccccc1)N1CCC2(CC1)CN(c1ccccc1)C2`, the AC50 result was “inactive”.
In the case of `Cc1cc(Cc2c(C)c(C)c(Cc3cc(C)cc(C(C)(C)C)c3O)c(C)c2C)c(O)c(C(C)(C)C)c1`, the activity, negative = inhibition was 9.35% [at 11.4 µM] (inactive).
In the case of `Cc1noc(C)c1-c1nc(Nc2ccc(F)cc2)c2ccccc2n1`, the activity, negative = inhibition is -2.69% [at 2.29 µM] (inactive).
On to `COCCNc1nc(-c2c(C)noc2C)nc2ccccc12`, for which the activity, negative = inhibition was 15% [at 2.29 µM] (inactive).
`Cc1nn(CCc2n[nH]c(=S)n2-c2ccc(F)c(Cl)c2)c(C)c1[N+](=O)[O-]`: the AC50 result is “inactive”.
Consider `COC(=O)c1sccc1NC(=O)CSc1ccc(Cl)cc1`, for which the concentration at half-maximal activity (AC50) is 15.8 µM (active).
In the case of `C#CCCCO/N=C1/C[C@@H](O)[C@@H](O)[C@@H]2[C@@H]3C(=O)N(C[C@@H]4CCCO4)C(=O)[C@H]3CC[C@@H]12`, the activity, negative = inhibition is 16.1% [at 11.4 µM] (inactive).
Consider `O=c1oc2cc(Oc3ccc(C(F)(F)F)cc3[N+](=O)[O-])ccc2c2c1CCCC2`, for which the AC50 is 12.6 µM (active).
As for `CC(=NCC(=O)O)c1ccccc1`, the activity, negative = inhibition was 2.4% [at 11.4 µM] (inactive).
Take `O=C(CN1CCN(Cc2ccccc2)CC1)N1CCCc2c1c(=O)oc1ccc(O)cc21`: the AC50 is 20 µM (active).
For the compound `COc1ccc(N2C(=O)CC(S/C(N)=N/N=C(\C)c3cccs3)C2=O)cc1` (configuration not stated), the AC50 was 3.98 µM (active).
For the compound `CC(C)c1ccc(/C=C2\C=C(c3ccc4ccccc4c3)OC2=O)cc1`, the activity, negative = inhibition was -10% [at 11.4 µM] (inactive).
For `CCNc1ncc2nc(CCc3ccccc3)c(=O)n(-c3ccccc3)c2n1`, the concentration at half-maximal activity (AC50) was 12.6 µM (active).
On to `C#CCN(C)Cc1ccccc1`, for which the AC50 entry was “inactive”.
Take `O=C(O)Cc1ccc(O)c(O)c1`: the AC50 entry was “inactive”.
As to `CCOc1cc(C)c(S(=O)(=O)Nc2ccc3cn[nH]c3c2)cc1C`, the concentration at half-maximal activity (AC50) is 2.82 µM (active).
Take `O=C1CC(=Nc2ccccc2)NN1c1ccccc1`: the AC50 was 2.82 µM (active).
Consider `COc1ccc(N2C(=O)NC3CC2(C)Oc2ccccc23)cc1OC` (configuration not stated), for which the AC50 result is “inactive”.
Consider `CN(C)CCNc1oc(COc2ccc(Cl)cc2Cl)nc1C#N`, for which the AC50 entry was “inactive”.
On the same count and under the same terms, with `COC(=O)[C@@]1(Cc2ccccc2)[C@H]2c3cc(C(=O)N4CCCC4)n(CCN4CNCC4=O)c3C[C@H]2CN1C(=O)c1ccccc1` the figure was 2 µM (active); with `O=C(Nc1cccc(F)c1)N1CCCC2(CCNCC2)C1`, “inactive”; with `Cc1cc(-c2n[nH]c(=S)o2)c(C)n1-c1ccccc1`, 12.6 µM (active).
For the compound `NNC(=O)c1ccncc1`, the AC50 entry was “inactive”.
With `CCCN1C[C@H](CSC)C[C@H]2c3cccc4[nH]cc(c34)C[C@@H]21`, the activity, negative = inhibition is -5.72% [at 25.6 µM] (inactive).
Consider `C#CCCCO/N=C1/C[C@@H](O)[C@@H](O)[C@@H]2[C@@H]3C(=O)N(Cc4ccccc4)C(=O)[C@H]3CC[C@H]12`, for which the activity, negative = inhibition is -13.5% [at 11.4 µM] (inactive).
For the compound `COc1cc2c3cc1Oc1cc(ccc1O)C[C@@H]1c4c(cc(OC)c(O)c4Oc4ccc(cc4)C[C@H]3[N+](C)(C)CC2)CC[N+]1(C)C`, the activity, negative = inhibition is 4.34% [at 11.4 µM] (inactive).
For the compound `Cc1ccccc1OCCCn1c(=O)sc2ccccc21`, the half-maximal activity concentration (AC50) is 5.01 µM (active).
With `CCc1ccc(-c2csc(NC(=O)C3CCCO3)c2C(=O)OC(C)C)cc1` (configuration not stated), the concentration at half-maximal activity (AC50) was 4.47 µM (active).
Consider `CCc1ncc(CO)n1Cc1cccc2ccccc12`, for which the activity, negative = inhibition was -1.15% [at 11.4 µM] (inactive).
Turning to `COc1ccc(C(=O)N2CCC[C@@]3(CCN(Cc4cc(C(F)(F)F)cc(C(F)(F)F)c4)C3)C2)cc1`, the AC50 entry was “inactive”.
Turning to `COc1ccc(OC)c2[nH]c(=O)c(CCNC(=O)c3ccc(S(=O)(=O)N(C)C)cc3)cc12`, the AC50 is 7.94 µM (active).
Take `COC(=O)Nc1nc2ccc(SC(C)C)cc2[nH]1`: the AC50 entry was “inactive”.
For the compound `OCCN1CCN(CC/C=C2\c3ccccc3Sc3ccc(C(F)(F)F)cc32)CC1`, the AC50 result was “inactive”.
Turning to `NS(=O)(=O)c1ccc(N=Nc2nc3[nH]c(=O)[nH]c(=O)c3[nH]2)cc1`, the activity, negative = inhibition is 0.503% [at 11.4 µM] (inactive).
As for `CCOC(=O)C1CCCN(c2ncnc3c2cnn3-c2cccc(C)c2)C1` (configuration not stated), the AC50 was 12.6 µM (active).
As for `COCCn1c(=O)c(-c2ccccc2)nc2cnc(Nc3cccc(OC)c3)nc21`, the AC50 entry was “inactive”.
On to `Cc1ccc(C)c(-c2cc(C(=O)NCc3cccs3)c3ccccc3n2)c1`, for which the AC50 is 1.26 µM (active).
Regarding `NC1=NC2(CCCCC2)N=C(Nc2ccc(F)cc2F)N1`, the AC50 entry was “inactive”.
In the case of `c1cncc(-c2cncnc2-n2ccnc2)c1`, the activity, negative = inhibition is 8.83% [at 2.29 µM] (inactive).
On to `CN1Cc2c(N)cccc2[C@H](c2ccccc2)C1`, for which the AC50 result is “inactive”.
Consider `CCC[C@@H]1C[C@@]1(CCC)C(NS(=O)(=O)c1cccc2cccnc12)c1ccc(Cl)cc1` (some centres not stated), for which the AC50 is 7.94 µM (active).
As to `COC(=O)C/C=C\[C@@H](C)[C@@H](/C=N\OC[C@@H](O)COCc1ccco1)NS(=O)(=O)c1ccc(C)cc1`, the activity, negative = inhibition was -14.9% [at 11.4 µM] (inactive).
Consider `CC(=O)Nc1ccc(Nc2ncnc3c2cnn3-c2ccccc2)cc1`, for which the AC50 is 0.891 µM (active).
`COc1cc(-c2nc3ccccn3c2/N=C/c2ccccc2)ccc1O`: the AC50 is 14.1 µM (active).
Still for that read-out and setting: to `CN1/C(=C\C=[N+](C)c2ccccc2)C(C)(C)c2ccccc21` belongs “inactive”; to `CC(C)NC[C@H]1CCc2cc(CO)c([N+](=O)[O-])cc2N1`, “inactive”.
Take `N[C@@H](Cc1c[nH]c2ccc([N+](=O)[O-])cc12)C(=O)O`: the activity, negative = inhibition is 9.84% [at 11.4 µM] (inactive).
For the compound `Cc1cnc(CNc2nc(-c3ccoc3)nc3ccccc23)cn1`, the activity, negative = inhibition is -6.46% [at 2.29 µM] (inactive).
As to `CC(=O)C1=C(NC(=O)c2ccc(F)cc2)CC2C1C2(C)C` (configuration not stated), the AC50 was 3.55 µM (active).
In the case of `CC1CN(C(=S)NC(=O)c2ccc([N+](=O)[O-])cc2)CC(C)O1` (configuration not stated), the AC50 result is “inactive”.
Turning to `Cc1ccc(S(=O)(=O)NNc2ccccc2)cc1`, the half-maximal activity concentration (AC50) is 8.91 µM (active).
For `CC(C)(C)c1ccc(-c2nnc(SCC(=O)c3ccc4c(c3)OCCO4)o2)cc1`, the AC50 is 3.16 µM (active).
With `Nc1nc2c(ncn2COCCO)c(=O)[nH]1`, the AC50 result was “inactive”.
